Laboratory results published in PubChem BioAssay (NCI).
Compounds without any hit were thinned out: in the full panel of roughly 83,000, 20% have a hit.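 Percent growth is the endpoint: 0 to 100 indicates growth inhibition (40 means 60% inhibition), 0 means no net growth, and negative values indicate cell death.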 Values without a mark were called inactive. Calls of active or inactive are those of the source. The calls were made as follows: active = growth percent below 10; inactive = the rest.

Test system: HL-60(TB) leukemia
Experiment: NCI-60 one-dose screen, 48 h (100 = growth as untreated, 0 = no growth, -100 = all killed)
Details: 10 µM unless noted

| SMILES | growth |
| --- | --- |
| CC/C(=C(/c1ccc(Cl)cc1)c1ccc(OCCN(CC)CC)cc1)c1ccc(OC)cc1 | 33.3% |
| CC1(C)OB(O)c2cc(-c3nc4ccc5[nH]ncc5c4c4c3CCCC4)ccc21 | 90.7% |
| COc1ccc(Nc2nccc(N3CCN(c4c5ccc(Cl)cc5nc5ccc(OC)cc45)CC3)n2)cc1 | 15.4% |
| O=C(N/N=C/c1ccc(Cl)cc1)c1ccc(C(F)(F)F)nc1Nc1cccc(C(F)(F)F)c1 | -37.2% (active) |
| Cn1c2ccccc2c2c3[nH][nH]c(=O)c3c3c4ccccc4[nH]c3c21 | 4.77% (active) |
| O=C(O)CSCC(=O)Nc1cc(C(F)(F)F)ccc1Cl | 102% |
| CN=C(N)N/N=C(\C)c1ccc2c(c1)Cc1ccccc1-2 | -50.3% (active) |
| CCOc1cc(N)ccc1C(=O)NCCCN(CC)CC | 70.2% |
| CN(C)c1ccc(C(=NO)c2ccc(N(C)C)cc2)cc1 | 25% |
| CCOC(=O)CCC(=O)P(=O)(O)O | 9.71% (active) |
| O=C(Nc1ccc(Oc2ccc(Nc3nc4ccccc4s3)cc2)cc1)Nc1ccc(Cl)c(C(F)(F)F)c1 | -19.3% (active) |
| CCOC(=O)n1cc(C2=C(c3ccc(OC)c(OC)c3)COC2=O)c2ccccc21 | -28.7% (active) |
| Cn1ncc2cc3c(Nc4ccc(Cl)cc4)cccc3nc21 | 95.1% |
| C1CN(CC2CCC(CN3CCOCC3)O2)CCO1 (stereo unspecified) | 87% |
| CC(=O)Nc1ccc(S(=O)(=O)N/N=C(\C)c2ccc(C)cc2C)cc1 | 86.4% |
| N#Cc1ccccc1C#Cc1ccccc1C#Cc1ccc(OCCCCCCOc2ccc(C#Cc3ccccc3C#Cc3ccccc3C#N)cc2)cc1 | 99.7% |
| CCNCCNc1cc(-c2ccc(C(F)(F)F)cc2)c(C#N)c2nc3cc(Cl)c(Cl)cc3n12 | -56.9% (active) |
| COc1cc(-c2nn(-c3cccc(NC(=O)Nc4ccc(Cl)c(C(F)(F)F)c4)c3)cc2-c2ccncc2)ccc1Cl | -19.8% (active) |
| Cn1cc(-c2nonc2-c2c[nH]c3ccc(F)cc23)c2cccnc21 | 91.7% |
| Cc1ccc(C(=O)Nc2ccc(CN3CCN(C)CC3)c(C(F)(F)F)c2)cc1C#Cc1cnc(N)c2ccc(F)cc12 | -25.4% (active) |
| O=S(=O)(Nc1cc(Sc2cccc3cccnc23)c(O)c2ccccc12)c1ccccc1 | -21% (active) |

| SMILES | growth |
| --- | --- |
| C#CC[C@H](N)C(=O)O | 99.9% [20 µM] |
| Cc1nc2sc(C(=O)Nc3cccc4c3OCCO4)c(N)c2cc1C(C)O (stereo unspecified) | 8.35% (active) |
| Nc1ncnc2c1ccn2-c1cccc(NC(=O)c2ccc(N3CCOCC3)c(C(F)(F)F)c2)c1 | 54.1% |
| Cc1c2ccccc2nc2c1ccc1cccnc12 | 85.8% |
| O=C(c1ccc(Cl)cc1)c1ccc(Cl)cc1 | 113% |
| Fc1ccc(Nc2nc(Nc3ccc(-c4nc5ccccc5[nH]4)cc3)nc(N3CCCC3)n2)cc1 | 5.97% (active) |
| CC(=O)Nc1cccc(C2=CC(c3ccc(C)cc3)n3ncnc3N2)c1 (stereo unspecified) | 89.9% |
| COC(=O)[C@H](C)NC(=O)c1ccc(NC(=O)c2[nH]c(C)c(Cl)c2Cl)c(OCCN)c1 | 95.2% |
| CC(C)OC(=O)c1ccc([N+](=O)[O-])cc1 | 121% |
| Nc1c(Cl)cc(/C=C2\C=Cc3ccccc32)cc1Cl | 104% |
| COc1ccc(-c2nnc(SCC(=O)c3ccccc3)o2)cc1 | 80.5% |
| ONc1nc(NO)c2[nH]cnc2n1 | 15.1% |
| COc1cc2c(cc1-c1c(C)noc1C)ncc1nc(C3CC3)n([C@H](C)COC(F)F)c12 | 31% |
| Cn1c(=O)c2[nH]c(SC/C(=N/O)c3ccc(Br)cc3)nc2n(C)c1=O | 99.5% |
| Cc1ccc(C(=O)c2ccccc2)c(C)c1 | 115% |
| CCN1C(=O)/C(=c2\sc3n(c2=O)C2C(NN=3)N(CC)C(=O)N2CC)c2ccccc21 (stereo unspecified) | -29.3% (active) |
| CC(=O)N(C)c1ccc(Nc2ccc(Nc3ccc(N(C)C(C)=O)cc3)c3c2C(=O)c2ccccc2C3=O)cc1 | 77% |
| CC(C)C(=O)Nc1ncc(C(=O)NCCN(Cc2ccccc2)C(=O)c2ccc(S(=O)(=O)Nc3ccccc3)cc2)s1 | 107% |
| CCCOc1nc(SCCC)nc2c1cnn2-c1ccccc1 | 136% |
| CC1=CC(=O)c2ccccc2C1=O | 106% |
